In PubChem BioAssay (NCATS):
The source made the active and inactive calls. Calls follow the shape of the dose curve; as a rule, active = well fitted curve in the direction sought with a large enough effect; inconclusive = small, poorly fitted or top-dose-only effect, or effect the other way, or another doubt; inactive = no such curve, though single readings can be large or run the other way.

These molecules were tested against Beta-2 adrenergic receptor (Homo sapiens) (UniProt P07550) (assay: qHTS validation assay of beta-arrestin-biased ligands of beta2-adrenergic receptor (AID 485366)). Details: cell-based beta-arrestin recruitment to ADRB2, qHTS; series mostly up to 46.1 µM.
Chain of Beta-2 adrenergic receptor (Homo sapiens) (P07550 whole entry, looked up): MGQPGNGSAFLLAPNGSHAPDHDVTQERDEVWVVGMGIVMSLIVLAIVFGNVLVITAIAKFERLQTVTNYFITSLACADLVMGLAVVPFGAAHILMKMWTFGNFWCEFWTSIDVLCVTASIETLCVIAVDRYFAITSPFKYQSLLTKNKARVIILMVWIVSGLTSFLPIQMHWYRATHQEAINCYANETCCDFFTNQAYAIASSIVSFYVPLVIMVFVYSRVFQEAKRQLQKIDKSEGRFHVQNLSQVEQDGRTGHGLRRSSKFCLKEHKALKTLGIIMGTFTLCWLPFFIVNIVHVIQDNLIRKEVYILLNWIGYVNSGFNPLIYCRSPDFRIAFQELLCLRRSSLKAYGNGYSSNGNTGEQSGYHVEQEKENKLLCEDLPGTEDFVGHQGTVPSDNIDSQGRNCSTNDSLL
From the text: NIH Molecular Libraries Probe Production Network [MLPCN]
NIH Chemical Genomics Center [NCGC]
PI: Bryan Roth and Bob Lefkowitz
The concept of biased agonism is an emerging concept of molecular pharmacology which proposes that seven transmembrane receptors (7TMRs) or G protein-coupled receptors (GPCRs), exist in multiple signaling conformations and complexes and that ligands (either agonists or antagonists) can induce signaling biased responses for distinct signal transduction cascades.
Furthermore, accumulating evidence over the last decade has drawn attention to a novel function of beta-arrestins as signal transducers that scaffold various signaling molecules upon activation of 7TMRs. […] This beta-arrestin-biased signaling presumably leads to distinct physiological outcomes from those by G protein activation.
Additionally, the active receptor conformations which […] on this beta-arrestin signaling are likely different from those activating G protein signaling
The goal of this screening project will be to discover and optimize novel beta-arrestin-biased ligands for beta2-AR signaling. A luminescent cell-based assay for beta2-AR-mediated agonism, known as the Tango assay, has been validated in which ligand binding of a recombinant beta2-AR and subsequent recruitment of a recombinant beta-arrestin lead to the release of the transcriptional activator tTA, which upregulates transcription of a tTA-responsive luciferase gene. […] Compounds were screened as a concentration-titration series that ranged from 46 microM to 0.6 nM.
NCGC Assay Protocol Summary:
Tango cells were dispensed into white, solid, tissue-culture-treated 1536-well plates at 1500 cells/well in DMEM, containing 1% fetal bovine serum (FBS). Then, 23 nL of compounds or DMSO were delivered to each well using a pin tool. Plates were incubated at 37 degrees C, 5% CO2 for 18 hr. Then 2.5 uL luminescent substrate mix (in-house prepared: 150 mM Tris-Cl, pH 7.6, 3 mM MgCl2, 1% Triton X-100, 5 mM DTT, 0.5 mM CoA, 0.15 mM ATP, 0.44 mM D-luciferin, final concentrations) was added to each well. Plates were then incubated for 15 minutes at room temperature, and subsequently measured on a ViewLux plate reader for luminescent signal using a clear filter with a 10 second exposure and 2x binning. The %Activity was determined from the corrected luminescence values.
Concentration-response curves were fitted to the signals arising from the resulting luminescence. The concentration-effect curves were then classified based on curve quality (r2), response magnitude and degree of measured activity, and compounds were subsequently categorized based on their curve class.
Keywords: biased agonism, beta2-AR, beta-arrestin, GPCR, 7TMR, Tango, luminescence, MLSMR, MLPCN, NIH Roadmap, qHTS, NCGC

Structure (SMILES) | outcome
CN(C)CCC(c1ccccc1)c1ccccn1 (stereo not given) | inactive
O=C(O)CCc1nc(-c2ccccc2)c(-c2ccccc2)o1 | inactive
NCCS | inactive
CC(=O)N[C@@H](CS)C(=O)O | inactive
O=c1cc(-c2ccc(O)cc2)oc2cc(O)cc(O)c12 | inactive
CC(=O)CCCCn1c(=O)c2c(ncn2C)n(C)c1=O | inactive
O=c1c(-c2ccc(O)cc2)coc2cc(O)ccc12 | inactive
C[N+](C)(C)CCCCCC[N+](C)(C)C | inactive
CCN1CCC[C@H]1CNC(=O)c1cc(S(N)(=O)=O)ccc1OC | inactive
COc1ccccc1N1CCN(CCCNc2cc(=O)n(C)c(=O)n2C)CC1 | inactive
CC(=O)O[C@]1(C(C)=O)CC[C@H]2[C@@H]3C=C(Cl)C4=CC(=O)[C@@H]5C[C@@H]5[C@]4(C)[C@H]3CC[C@@]21C | inactive
CC(C)NCC(O)COc1cccc2[nH]ccc12 (stereo not given) | inactive
CC1=C(/C=C/C(C)=C/C=C/C(C)=C/C(=O)Nc2ccc(O)cc2)C(C)(C)CCC1 | inactive
CC(=O)c1ccc(S(=O)(=O)NC(=O)NC2CCCCC2)cc1 | inactive
Clc1ccc(C(c2ccc(Cl)cc2)n2cc[n+](CC(OCc3ccc(Cl)cc3Cl)c3ccc(Cl)cc3Cl)c2)cc1 (stereo not given) | inactive
COC(=O)[C@@H]1[C@H]2C[C@H]3c4[nH]c5ccccc5c4CCN3C[C@@H]2CC[C@@H]1O | inactive
O=C(NCCN1CCOCC1)c1ccc(Cl)cc1 | inactive
CC1(C)CCC2=C(O1)c1ccccc1C(=O)C2=O | inactive

Structure (SMILES) | outcome
NC(N)=Nc1nc(CSCC/C(N)=N/S(N)(=O)=O)cs1 | inactive
CCN(CC)C(=O)c1ccc(O)c(OC)c1 | inactive
CCN(CC)CCNC(=O)c1ccc(N)cc1 | inactive
CCCNC(=O)NS(=O)(=O)c1ccc(Cl)cc1 | inactive
CCCCCN(C)CCC(O)(P(=O)(O)O)P(=O)(O)O | inactive
Clc1ccc(Cn2c(CN3CCCC3)nc3ccccc32)cc1 | inactive
O=C1NCC2(CCN(CCc3ccccc3)CC2)O1 | inactive
Cc1cccc(C)c1OCC(C)N (stereo not given) | inactive
CC(C)OC(=O)C(C)(C)Oc1ccc(C(=O)c2ccc(Cl)cc2)cc1 | inactive
CCn1cc(C(=O)O)c(=O)c2ccc(C)nc21 | inactive
COc1cccc(-c2cc(=O)c3ccccc3o2)c1N | inactive
C[N+](C)(C)CC(=O)O | inactive
CC(C)(C)c1ccc(C(O)CCCN2CCC(C(O)(c3ccccc3)c3ccccc3)CC2)cc1 (stereo not given) | inactive
O=C1NC(=O)C(c2ccccc2)(c2ccccc2)N1 | inactive
CCCCC1C(=O)N(c2ccccc2)N(c2ccccc2)C1=O | inactive
COc1ccc(Cc2nccc3cc(OC)c(OC)cc23)cc1OC | inactive
CCN(CC)CCOC(=O)c1ccc(N)cc1 | inactive
